ELG1 genotoxic – genotoxicity induction in ELG1-luciferase HEK293T cells | HEK293T ELG1-luciferase reporter, luminescence, 16 h | Potency, µM (titrated, usually from 46 µM), for the others: at the highest dose activity change, positive = activation, most hits filed as activators | 330,000 tested, 1.3% active | AID 504466; also: % of control where 0% means no effect; nearly all actives have a fitted effect of over 60% in size
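HEK293T cells expressing luciferase-tagged ELG1 were treated with compound or DMSO for 16 hr at 37°C. Luciferase activity was then read after 30 min with ONE-Glo at room temperature; rising signal flags genetic stress.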
FLuc modulator – inhibits or activates purified firefly luciferase, miR-21 counter-screen | P08659 | purified FLuc, Km substrates, luminescence inhibition | Potency, µM (highest dose often 57.5 µM), without a hit: top-dose activity change, negative = inhibition, most hits filed as inhibitors | 360,000 tested, 6.9% active | AID 588342;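 also: plate controls were vehicle for no effect and reference inhibitor for full effect; nearly all actives have a fitted effect of over 55% in size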
Target sequence (P08659 whole entry, looked up): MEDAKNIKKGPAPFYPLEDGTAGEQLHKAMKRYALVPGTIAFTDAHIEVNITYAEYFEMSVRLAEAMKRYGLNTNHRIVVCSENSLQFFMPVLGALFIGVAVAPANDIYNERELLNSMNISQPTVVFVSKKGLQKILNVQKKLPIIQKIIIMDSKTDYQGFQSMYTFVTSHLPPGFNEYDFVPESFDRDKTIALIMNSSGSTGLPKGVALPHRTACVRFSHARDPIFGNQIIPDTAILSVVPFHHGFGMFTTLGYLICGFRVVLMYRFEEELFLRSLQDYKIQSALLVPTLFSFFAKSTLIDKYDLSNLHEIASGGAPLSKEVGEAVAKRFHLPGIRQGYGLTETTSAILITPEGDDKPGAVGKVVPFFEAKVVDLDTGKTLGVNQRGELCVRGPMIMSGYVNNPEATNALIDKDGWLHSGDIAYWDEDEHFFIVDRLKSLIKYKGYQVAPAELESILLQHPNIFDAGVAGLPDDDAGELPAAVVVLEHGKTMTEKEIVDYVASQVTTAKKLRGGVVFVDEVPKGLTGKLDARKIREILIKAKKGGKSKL
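Biochemical qHTS of compounds, final roughly 60 µM downward over six points, against 10 nM purified firefly luciferase using Km concentrations of substrates (10 uM D-luciferin, 10 uM ATP) in Tris acetate pH 7.5 buffer; luminescence output.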
NPC1 prom act – activators of NPC1 promoter. Huh7 NPC1 promoter luciferase reporter, 24 h. Potency, µM (doses to about 9.22 µM), for inactives: at the highest dose activation, usual class: activators. 320,000 tested, 2.4% active; also: % of control where 0% means no effect; nearly all actives have a fitted effect of over 60% in size
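Compounds in DMSO were transferred onto Huh7 NPC1-luciferase reporter cells pre-incubated 2 h; after 24 h at 37 °C, Amplite reagent was dispensed and luminescence recorded 10 min later.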
Rab9 promoter act – Rab9 promoter activation; Huh7 Rab9 promoter-luciferase reporter, luminescence, 24 h; Potency, µM (top dose mostly 9.22 µM), for inactives: top-dose activation, negative = inhibition, hits mostly activators; 320,000 tested, 2.8% active; AID 485297; also: % of control where 0% means no effect; nearly all actives have a fitted effect of over 60% in size
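Huh7 cells stably carrying a Rab9 promoter-luciferase reporter, 1500 cells per well in OP-MEM I with 10% FBS, treated with compound 24 hours at 37C. Luciferase activity read by luminescence after 10 minutes with Amplite reagent.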
Luc counter – blocks Kinase-Glo luciferase, a counter-screen artifact; 200,000 tested, 0.28% active; Kinase-Glo luciferase, ATP luminescence, 8 min; Potency, µM (doses to about 38.3 µM), inactives show top-dose activity change, negative = inhibition, actives largely listed as inhibitors; also: % is scaled to controls: 0 for no effect and ±100 for the full control effect; nearly all actives have a fitted effect of over 60% in size
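Inhibition of Kinase-Glo luciferase light generation was assessed at 10 uM ATP in pH 7.2 imidazole buffer, with luminescence measured after eight minutes at ambient temperature.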
SMN2 splice up – increases expression of the SMN2 splice variant | AID 1458 | 210,000 tested, 2.8% active | Potency, µM (highest dose often 46.1 µM), inactives show at the top dose activity change, positive = activation, most hits filed as activators | HEK293 SMN2-luciferase splicing reporter, luminescence, 30-36 h; also: % of control where 0% means no effect; nearly all actives have a fitted effect of over 55% in size
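HEK293 cells carry an SMN2 minigene-luciferase reporter in which exon 7 inclusion puts luciferase in frame. Cells were seeded at 2000 cells/well, attached for 10-12 hours, then exposed to compounds for 30-36 hours at 37C before ONE-Glo luminescence.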
Starred values were filed as active, the others as inactive; ? = inconclusive; / = no result given; [ ] = dose if it differs, or a comment. In the library only some 7.5% were active in any assay of this set; here they are far more common. Calls follow the shape of the dose curve; as a rule, active = well fitted curve in the direction sought with a large enough effect; inconclusive = small, poorly fitted or top-dose-only effect, or another doubt; inactive = no such curve, though single readings can be large; an effect the other way counts as inactive or inconclusive. Potency is read from the fitted curve at half-maximal effect.

SMILES | ELG1 genotoxic | FLuc modulator | NPC1 prom act | Rab9 promoter act | Luc counter | SMN2 splice up
O=C(O)c1cncc(C#CCC2CCCCC2)c1 | 1% | ? | ? | 2.8µM* | / | /
CCCCc1nnc(NC(=O)CSCc2cc(=O)n3cc(C)sc3n2)s1 | 0% | -3% | 0% | -6% | / | /
CN(C)CCCNS(=O)(=O)c1ccc(N2CCN(Cc3ccc4c(c3)OCO4)CC2)c([N+](=O)[O-])c1 | 1% | 2% | -19% | -16% | / | /
C=CCNC(=O)/C(=C/c1cccc([N+](=O)[O-])c1)NC(=O)c1ccco1 | 0% | -2% | -3% | 3% | 1% | 5%
COc1ccc(S(=O)(=O)N(CC(=O)Nc2ccc3c(c2)OCO3)c2ccc(C)cc2)cc1 | / | ? | / | / | / | -5%
Cc1ccc(-c2nnc(-c3ccc4ccccc4c3)o2)cc1 | / | / | / | / | -6%[7.66 µM] | ?
O=C(Nc1cccc(NC(=O)c2c(F)cccc2F)n1)c1c(F)cccc1F | -1% | -13% | -2% | -4% | / | /
CC(/C=N/NC(=O)c1cccs1)=C\c1ccco1 | 9.2µM* | 6µM* | 3.2µM* | 1.4µM* | -18% | 11µM*
NC(=O)COc1cccc2cccnc12 | 3% | 2% | 0% | 12% | -2% | -1%
Cc1ccc(-n2ncc3c(NC(C)c4ccccc4)ncnc32)cc1 (stereo not drawn) | / | 6µM* | / | / | / | /
CCOC(=O)N1CCC(NS(=O)(=O)c2cc(C(=O)OC)n(C)c2)CC1 | 0% | 1% | -7% | 0% | / | /
CCc1ccc(OCc2ccc(C(=O)O)o2)cc1 | ? | 2.1µM* | ? | ? | / | /
CN(C)c1ccc(C(=C2C=CC(=[N+](C)C)C=C2)c2ccc(N(C)C)cc2)cc1 | / | / | / | / | 5µM* | -54%
Cc1cccc(NC(=O)c2cc3c(=O)n(Cc4cccnc4)ccc3nc2C)c1 | / | -6% | / | / | / | /
N/C(=N\OC(=O)COc1ccccc1)c1ccncc1 | ? | ? | 17% | 21% | / | /
O=c1[nH]cnc(O)c1C(c1ccc([N+](=O)[O-])cc1)c1c(O)nc[nH]c1=O | -2% | -3% | 0% | 1% | / | /
NCC(O)CC(=O)O (stereo not drawn) | / | / | / | / | -7% | -13%
O=C(Nc1nc(-c2cccs2)cs1)c1cc2ccccc2oc1=O | 5% | 2.7µM* | 23% | ? | -2% | 11%
O=C(Nc1cccc(NC(=O)c2ccc(Br)o2)c1)c1ccccc1 | -5% | ? | 13% | -2% | / | ?
COc1ccc(C(=O)Nc2cc(C(C)C)c(O)c(S(=O)(=O)c3ccc(Cl)cc3)c2C)cc1 | / | ? | / | / | / | 11µM*
Cc1ccc(-c2cc(C(=O)N/N=C/c3ccc([N+](=O)[O-])o3)c3ccccc3n2)o1 | -5% | 0.3µM* | ? | ? | / | /
O=C(NCc1ccccc1Cl)C1CCN(S(=O)(=O)Cc2ccccc2)CC1 | / | 6% | / | / | / | /
CN(C)c1ccc(N=Nc2cccc(F)c2)cc1 | 0.65µM* | 0.24µM* | 2µM* | 3.5µM* | / | /
O=C(Nc1ccccc1)c1cccc(-c2nnc(-c3ccccc3)o2)c1 | ? | -12% | 2µM* | 4µM* | 3% | 1µM*
COc1ccccc1CNC(=O)CCCc1nnc2n(C)c(=O)c3sccc3n12 | -1% | 2% | 0% | -2% | / | /
SMILES | ELG1 genotoxic | FLuc modulator | NPC1 prom act | Rab9 promoter act | Luc counter | SMN2 splice up
Cc1csc(SCc2nnc(-c3ccc(Cl)cc3)o2)n1 | 10µM* | 7.6µM* | 2.8µM* | 2.8µM* | 0% | ?
Cc1noc(C)c1C(=O)N1CCC2(CCCN(c3ccncc3)C2)CC1 | / | / | / | / | 1% | -6%
Cc1[nH]c2ccccc2c1C(=O)COC(=O)C1CCC1 | 0% | 15µM* | -2% | 1% | / | /
C(=N\N1CCOCC1)/c1cn(-c2ccccc2)nc1-c1ccccc1 | -1% | 24µM* | 12% | 6% | -3% | 23%
CC(=O)Nc1ccc(NC(=O)/C=C/c2ccccc2)cc1 | -6% | ? | 4% | 6% | 11% | 7%
Cc1ccc(C(=O)Nc2ccc(SC(F)F)cc2)s1 | ? | 6.7µM* | 2.8µM* | 1.3µM* | -1% | 7.1µM*
CCOc1ccc(OCc2ccc(C(=O)Nc3cccnc3)o2)cc1 | -1% | ? | 0.56µM* | ? | 0% | 7.9µM*
CCc1ccc(NC(=O)N2CCN(Cc3nc4ccc(C)cc4o3)CC2)cc1 | / | -12% | / | / | / | /
CC1CCCCN1C(=O)CSc1nnc(-c2cccs2)o1 (stereo not drawn) | ? | 21µM* | 3.5µM* | 2.2µM* | / | /
Cc1cccc(C)c1N1CCN(C(=O)Nc2ccc3c(c2)OCCO3)CC1 | 0% | 9.5µM* | ? | ? | 0% | -13%
CCCN(C(=O)COC(=O)CNC(=O)c1ccc2ccccc2c1)c1c(N)n(Cc2ccccc2)c(=O)[nH]c1=O | 9% | -11% | 2% | -14% | / | /
CCc1ccc(C2CC(=O)NC(NC(=O)c3ccc(C(C)(C)C)cc3)=N2)cc1 (stereo not drawn) | / | -1% | / | / | / | -11%
CCOC(=O)C(CC(=O)c1ccccc1)CC(=O)c1ccccc1 | 17% | 13µM* | ? | 23% | / | /
COc1ccc2cc(C(=O)N3CCc4ccccc43)[nH]c2c1 | ? | 0.95µM* | ? | 4µM* | / | /
CCS(=O)(=O)C1=NN2C(=N)/C(=C\c3ccc(OC(=O)c4ccco4)c(Br)c3)C(=O)N=C2S1 | 2%[9.26 µM] | 15µM* | -4% | -2% | / | /
Cc1csc(NC(=O)/C=C/c2ccc3c(c2)OCO3)n1 | 2.9µM* | 0.95µM* | -1% | ? | -6% | 13µM*
O=C(Nc1ccc2nn(-c3ccccc3)nc2c1)c1ccco1 | ? | ? | 2.8µM* | 3.5µM* | 0% | 4µM*
N#C/C(=C\c1cccc(NC(=O)c2ccccc2Cl)c1)C(=O)NCCc1ccccc1 | -5% | -25% | 14% | ? | 0% | 0%
CSc1nc2ccc(NC(=O)C3=NN(c4ccccc4)C(=O)CC3)cc2s1 | 0% | 19µM* | 6% | 0% | 0% | ?
CCNc1nc(NCC)nc(N/N=C/c2ccc(Br)cc2)n1 | -10% | -13% | -15% | -3% | -4% | -21%
C(=N\NC1=Nc2cccc3cccc1c23)/c1ccccn1 | ? | 1.5µM* | -34% | -23% | -3% | -44%

High-throughput results as filed in PubChem BioAssay.
